# Measurements reported in PubChem BioAssay AID1159580 (chemical genetic matrix, 2015).
# “And” between values parts separate entries of the source, which are not always exact repeats. Equal entries are not always repeated. In all, about 5,500 compounds went through this assay and about 2,000 (36%) were called active. Roughly 18% stayed inconclusive and do not appear here. The list shows a part of the results. A number with no mark means an inactive call. Cut-off read from the data, not from the text of the source: active = normalized growth mostly below about 0.91 (no sharp cut-off); inconclusive = no clear call, values can overlap the other calls; inactive = mostly above about 0.92.
# Assay: chemical genetic growth profiling, strain panel (AID 1159580);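 note: tested at 20 µM; growth read once vehicle control cultures reached saturation at 30 °C; 1 = growth at the plate median or of vehicle wells; lower values mean less growth of the strain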
# Conditions: growth OD
# [1] = S. cerevisiae deletion strains, locus YAL013W, strain DEP1, active compounds read low
# [2] = S. cerevisiae deletion strains, locus YBR229C, strain ROT2, active compounds read low
# [3] = S. cerevisiae deletion strains, locus YDL101C, strain DUN1, active compounds read low
# [4] = S. cerevisiae deletion strains, locus YDR150W, strain NUM1, active compounds read low
# [5] = S. cerevisiae deletion strains, locus YEL061C, strain CIN8, active compounds read low
# [6] = S. cerevisiae deletion strains, locus YGR078C, strain PAC10, active compounds read low
# [7] = S. cerevisiae deletion strains, locus YGR229C, strain SMI1, active compounds read low
# [8] = S. cerevisiae deletion strains, locus YHR030C, strain SLT2, active compounds read low
# [9] = S. cerevisiae deletion strains, locus YKL190W, strain CNB1, active compounds read low
# [10] = S. cerevisiae deletion strains, locus YLR039C, strain RIC1, active compounds read low
# [11] = S. cerevisiae deletion strains, locus YMR263W, strain SAP30, active compounds read low
# [12] = S. cerevisiae deletion strains, locus YMR307W, strain GAS1, active compounds read low
# [13] = S. cerevisiae deletion strains, locus YNL153C, strain GIM3, active compounds read low
# [14] = S. cerevisiae deletion strains, locus YOL006C, strain TOP1, active compounds read low
# [15] = S. cerevisiae deletion strains, locus YPL055C, strain LGE1, active compounds read low
# [16] = S. cerevisiae deletion strains, locus YPL241C, strain CIN2, active compounds read low
# [17] = S. cerevisiae deletion strains, locus YHR079C, strain IRE1, active compounds read low
# [18] = S. cerevisiae deletion strains, locus YJL095W, strain BCK1, active compounds read low
# [19] = S. cerevisiae deletion strains, locus YJR066W, strain TOR1, active compounds read low
# [20] = S. cerevisiae deletion strains, locus YLR113W, strain HOG1, active compounds read low
# [21] = S. cerevisiae deletion strains, locus YNL183C, strain NPR1, active compounds read low
# [22] = S. cerevisiae deletion strains, locus YOR231W, strain MKK1, active compounds read low
# [23] = S. cerevisiae deletion strains, locus YPL256C, strain CLN2, active compounds read low
smiles,measurement,setting,value
COC(=O)c1cc(OC)c(OC)cc1-n1c(C)ccc1C,normalized growth,[1],0.999
same,normalized growth,[2],0.994
same,normalized growth,[3],0.975
same,normalized growth,"S. cerevisiae deletion strains, locus YDL134C, strain PPH21, active compounds read low",1.03
same,normalized growth,[4],0.947
same,normalized growth,[5],1.01
same,normalized growth,[6],0.987
same,normalized growth,[7],1
same,normalized growth,[8],0.999
same,normalized growth,"S. cerevisiae deletion strains, locus YHR087W, strain rtc3, active compounds read low",0.983
same,normalized growth,"S. cerevisiae deletion strains, locus YJR043C, strain POL32, active compounds read low",0.985
same,normalized growth,"S. cerevisiae deletion strains, locus YJR075W, strain HOC1, active compounds read low",0.963
same,normalized growth,[9],1.01
same,normalized growth,[10],0.993
same,normalized growth,"S. cerevisiae deletion strains, locus YLR058C, strain SHM2 (second series), active compounds read low",0.995
same,normalized growth,"S. cerevisiae deletion strains, locus YLR085C, strain ARP6, active compounds read low",1.01
same,normalized growth,"S. cerevisiae deletion strains, locus YLR262C, strain YPT6, active compounds read low",0.957
same,normalized growth,"S. cerevisiae deletion strains, locus YML094W, strain GIM5, active compounds read low",1
same,normalized growth,"S. cerevisiae deletion strains, locus YMR219W, strain ESC1, active compounds read low",0.998
same,normalized growth,[11],0.91
same,normalized growth,[12],0.948
same,normalized growth,[13],0.983
same,normalized growth,"S. cerevisiae deletion strains, locus YNL298W, strain CLA4 (second series), active compounds read low",1.02
same,normalized growth,"S. cerevisiae deletion strains, locus YNL322C, strain KRE1, active compounds read low",0.99
same,normalized growth,"S. cerevisiae deletion strains, locus YNR030W, strain Alg12, active compounds read low",1.01
same,normalized growth,[14],1
same,normalized growth,[15],0.877
same,normalized growth,[16],1
same,normalized growth,"S. cerevisiae deletion strains, locus YPR135W, strain CTF4, active compounds read low",0.915
same,normalized growth,"S. cerevisiae strains, strain wild type, active compounds read low",1.01
CC(=O)O[C@@H]1CC2C(C)(C)C(=O)CC[C@]2(C)C2CC[C@]3(C)C(=CC(=O)O[C@H]3c3ccoc3)[C@@]21C (stereo partly specified),normalized growth,[1],0.988
same,normalized growth,"S. cerevisiae deletion strains, locus YBR021W, strain FUR4, active compounds read low",0.989
same,normalized growth,[2],0.939
same,normalized growth,"S. cerevisiae deletion strains, locus YCL029C, strain bik1, active compounds read low",0.985
same,normalized growth,"S. cerevisiae deletion strains, locus YDL035C, strain GPR1, active compounds read low",0.964
same,normalized growth,"S. cerevisiae deletion strains, locus YDL074C, strain BRE1, active compounds read low",0.954
same,normalized growth,[3],1
same,normalized growth,"S. cerevisiae deletion strains, locus YDL185W, strain tfp1, active compounds read low",0.966
same,normalized growth,"S. cerevisiae deletion strains, locus YDL192W, strain arf1, active compounds read low",0.971
same,normalized growth,"S. cerevisiae deletion strains, locus YDR101C, strain arx1, active compounds read low",0.959
same,normalized growth,"S. cerevisiae deletion strains, locus YDR162C, strain NBP2, active compounds read low",0.98
same,normalized growth,"S. cerevisiae deletion strains, locus YDR318W, strain mcm21, active compounds read low",0.992
same,normalized growth,"S. cerevisiae deletion strains, locus YDR388W, active compounds read low",0.995
same,normalized growth,"S. cerevisiae deletion strains, locus YDR502C, strain sam2, active compounds read low",1.01
same,normalized growth,[5],0.972
same,normalized growth,"S. cerevisiae deletion strains, locus YER110C, active compounds read low",0.978
same,normalized growth,"S. cerevisiae deletion strains, locus YER155C, strain BEM2, active compounds read low",0.991
same,normalized growth,"S. cerevisiae deletion strains, locus YER167W, strain BCK2, active compounds read low",0.97
same,normalized growth,"S. cerevisiae deletion strains, locus YGL078C, strain dbp3, active compounds read low",1.01
same,normalized growth,"S. cerevisiae deletion strains, locus YGL086W, strain mad1, active compounds read low",0.998
same,normalized growth,"S. cerevisiae deletion strains, locus YGL248W, strain PDE1, active compounds read low",0.999
same,normalized growth,[6],1.02
same,normalized growth,"S. cerevisiae deletion strains, locus YGR135W, strain pre9, active compounds read low",1.07
same,normalized growth,"S. cerevisiae deletion strains, locus YGR252W, strain gcn5, active compounds read low",1.03
same,normalized growth,[8],1.06
same,normalized growth,"S. cerevisiae deletion strains, locus YHR079C, strain IRE1 (second series), active compounds read low",0.975
same,normalized growth,[17],1.04
same,normalized growth,"S. cerevisiae deletion strains, locus YHR094C, strain hxt1, active compounds read low",0.991
same,normalized growth,"S. cerevisiae deletion strains, locus YHR129C, strain ARP1, active compounds read low",0.989
same,normalized growth,"S. cerevisiae deletion strains, locus YHR200W, strain rpn10, active compounds read low",1
same,normalized growth,"S. cerevisiae deletion strains, locus YIL066C, strain RNR3, active compounds read low",0.948
same,normalized growth,"S. cerevisiae deletion strains, locus YIL073C, strain SPO22, active compounds read low",0.977
same,normalized growth,"S. cerevisiae deletion strains, locus YIL125W, strain kgd1, active compounds read low",0.993
same,normalized growth,"S. cerevisiae deletion strains, locus YIR030C, strain dcg1, active compounds read low",0.987
same,normalized growth,[18],1.05 and 1.06
same,normalized growth,"S. cerevisiae deletion strains, locus YJL134W, strain LCB3, active compounds read low",0.98
same,normalized growth,"S. cerevisiae deletion strains, locus YJL168C, strain set2, active compounds read low",0.988
same,normalized growth,"S. cerevisiae deletion strains, locus YJL187C, strain SWE1 (second series), active compounds read low",1.01
same,normalized growth,[19],0.991
same,normalized growth,"S. cerevisiae deletion strains, locus YKL009W, strain mrt4, active compounds read low",0.976
same,normalized growth,"S. cerevisiae deletion strains, locus YKL068W, active compounds read low",0.991
same,normalized growth,"S. cerevisiae deletion strains, locus YKL085W, strain MDH1 (second series), active compounds read low",0.995
same,normalized growth,"S. cerevisiae deletion strains, locus YKL085W, strain MDH1, active compounds read low",0.995
same,normalized growth,[9],0.983
same,normalized growth,"S. cerevisiae deletion strains, locus YKR001C, strain vps1, active compounds read low",0.974
same,normalized growth,[10],0.961
same,normalized growth,"S. cerevisiae deletion strains, locus YLR058C, strain SHM2, active compounds read low",0.979
same,normalized growth,"S. cerevisiae deletion strains, locus YLR102C, strain apc9, active compounds read low",0.99
same,normalized growth,[20],1.03
same,normalized growth,"S. cerevisiae deletion strains, locus YLR268W, strain sec22, active compounds read low",0.956
same,normalized growth,"S. cerevisiae deletion strains, locus YLR371W, strain rom2, active compounds read low",0.967
same,normalized growth,"S. cerevisiae deletion strains, locus YLR418C, strain cdc73, active compounds read low",1
same,normalized growth,"S. cerevisiae deletion strains, locus YML016C, strain PPZ1, active compounds read low",0.978
same,normalized growth,"S. cerevisiae deletion strains, locus YML032C, strain rad52, active compounds read low",0.982
same,normalized growth,"S. cerevisiae deletion strains, locus YML124C, strain tub3, active compounds read low",0.992
same,normalized growth,"S. cerevisiae deletion strains, locus YMR078C, strain ctf18, active compounds read low",0.989
same,normalized growth,"S. cerevisiae deletion strains, locus YMR223W, strain ubp8, active compounds read low",1
same,normalized growth,[12],0.989
same,normalized growth,"S. cerevisiae deletion strains, locus YNL067W, strain RPL9B, active compounds read low",1.04
same,normalized growth,[21],0.989
same,normalized growth,"S. cerevisiae deletion strains, locus YNL233W, strain BNI4, active compounds read low",1.03
same,normalized growth,"S. cerevisiae deletion strains, locus YNL250W, strain rad50, active compounds read low",0.992
same,normalized growth,"S. cerevisiae deletion strains, locus YNL271C, strain bni1, active compounds read low",0.993
same,normalized growth,"S. cerevisiae deletion strains, locus YNL298W, strain CLA4, active compounds read low",0.989
same,normalized growth,"S. cerevisiae deletion strains, locus YNL307C, strain MCK1, active compounds read low",0.982
same,normalized growth,"S. cerevisiae deletion strains, locus YNR052C, strain pop2, active compounds read low",1.04
same,normalized growth,[14],0.932
same,normalized growth,"S. cerevisiae deletion strains, locus YOL012C, strain htz1",0.896
same,normalized growth,"S. cerevisiae deletion strains, locus YOL147C, strain pex11, active compounds read low",0.984
same,normalized growth,"S. cerevisiae deletion strains, locus YOR061W, strain CKA2, active compounds read low",0.934
same,normalized growth,"S. cerevisiae deletion strains, locus YOR069W, strain VPS5, active compounds read low",0.996
same,normalized growth,"S. cerevisiae deletion strains, locus YOR136W, strain idh2, active compounds read low",1
same,normalized growth,"S. cerevisiae deletion strains, locus YOR144C, strain elg1, active compounds read low",0.997
same,normalized growth,"S. cerevisiae deletion strains, locus YOR184W, strain ser1, active compounds read low",0.964
same,normalized growth,[22],1.07
same,normalized growth,"S. cerevisiae deletion strains, locus YOR316C, strain cot1, active compounds read low",0.997
same,normalized growth,[16],0.978
same,normalized growth,[23],1.05
same,normalized growth,"S. cerevisiae deletion strains, locus YPR119W, strain clb2, active compounds read low",0.992
same,normalized growth,"S. cerevisiae deletion strains, locus YPR141C, strain kar3, active compounds read low",0.982
same,normalized growth,"S. cerevisiae deletion strains, locus YPR163C, strain tif3, active compounds read low",0.99
same,normalized growth,"S. cerevisiae deletion strains, locus YPR167C, strain met16, active compounds read low",0.992
same,normalized growth,"S. cerevisiae deletion strains, strain wtn01, active compounds read low",0.967
CC[N+](CC)(CC(=O)Nc1c(C)cccc1C)Cc1ccccc1,normalized growth,[8],0.962
same,normalized growth,[17],0.878
same,normalized growth,[18],0.916
same,normalized growth,[19],0.897
same,normalized growth,[20],0.814 (active)
same,normalized growth,[21],0.851
same,normalized growth,[22],0.899
same,normalized growth,[23],0.868
CC[N+](CC)(CC)CC(=O)Nc1c(C)cccc1C,normalized growth,"S. cerevisiae deletion strains, locus YAL040C, strain CLN3, active compounds read low",0.958
same,normalized growth,"S. cerevisiae deletion strains, locus YCL061C, strain MRC1 (second series), active compounds read low",0.999
same,normalized growth,[4],1
same,normalized growth,"S. cerevisiae deletion strains, locus YDR363W, strain ESC2, active compounds read low",1.02
same,normalized growth,"S. cerevisiae deletion strains, locus YER002W, strain NOP16, active compounds read low",1.01
same,normalized growth,[6],1.02
same,normalized growth,[7],1
same,normalized growth,[11],1
same,normalized growth,"S. cerevisiae deletion strains, locus YNL128W, strain TEP1, active compounds read low",1.01
same,normalized growth,[13],0.995
same,normalized growth,"S. cerevisiae deletion strains, locus YNL175C, strain NOP13, active compounds read low",1
same,normalized growth,"S. cerevisiae deletion strains, locus YNL197C, strain WHI3, active compounds read low",1.01
same,normalized growth,"S. cerevisiae deletion strains, locus YNL224C, strain SQS1, active compounds read low",0.999
same,normalized growth,"S. cerevisiae deletion strains, locus YOR083W, strain WHI5 (second series), active compounds read low",0.999
same,normalized growth,[15],1.01
